Assay [1] has as its target Sphingosine kinase 1 (Homo sapiens) (UniProt Q9NYA1). The conditions noted are these: at 1 µM.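 Further: mean SPHK1 inhibition value reported from the GSK PKIS kinase panel screen.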
Assay [2] deals with T1, Sphingosine kinase 2 (Homo sapiens) (UniProt Q9NRA0).
T1 sequence (whole entry): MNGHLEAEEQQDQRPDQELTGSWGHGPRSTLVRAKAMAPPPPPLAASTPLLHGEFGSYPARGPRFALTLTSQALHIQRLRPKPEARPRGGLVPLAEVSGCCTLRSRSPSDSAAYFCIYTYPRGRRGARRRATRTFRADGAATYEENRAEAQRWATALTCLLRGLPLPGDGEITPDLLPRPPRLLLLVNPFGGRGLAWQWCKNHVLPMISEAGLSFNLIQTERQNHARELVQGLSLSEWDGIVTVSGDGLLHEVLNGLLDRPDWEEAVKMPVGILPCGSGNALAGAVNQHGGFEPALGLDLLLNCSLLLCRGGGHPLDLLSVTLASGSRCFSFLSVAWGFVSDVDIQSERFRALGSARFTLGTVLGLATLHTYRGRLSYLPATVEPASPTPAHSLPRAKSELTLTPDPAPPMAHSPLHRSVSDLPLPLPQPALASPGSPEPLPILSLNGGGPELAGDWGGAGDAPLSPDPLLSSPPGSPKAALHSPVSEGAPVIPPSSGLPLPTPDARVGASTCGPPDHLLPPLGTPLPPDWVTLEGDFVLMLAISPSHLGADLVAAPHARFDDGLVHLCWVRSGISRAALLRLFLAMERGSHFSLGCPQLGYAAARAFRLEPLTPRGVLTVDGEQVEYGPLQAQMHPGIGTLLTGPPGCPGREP
The following applies: at 0.1 µM.

The target in assay [3] is T1, Sphingosine kinase 2 (Homo sapiens). The following applies: at 1 µM.
Assay [4] deals with Casein kinase II subunit alpha (Homo sapiens) (UniProt P68400). The conditions noted are these: at 0.1 µM.
Assay [5] shares this target. The following applies: at 1 µM.
Assay [6] addresses T2, Inhibitor of nuclear factor kappa-B kinase subunit alpha (Homo sapiens) (UniProt O15111).
T2 sequence (whole entry): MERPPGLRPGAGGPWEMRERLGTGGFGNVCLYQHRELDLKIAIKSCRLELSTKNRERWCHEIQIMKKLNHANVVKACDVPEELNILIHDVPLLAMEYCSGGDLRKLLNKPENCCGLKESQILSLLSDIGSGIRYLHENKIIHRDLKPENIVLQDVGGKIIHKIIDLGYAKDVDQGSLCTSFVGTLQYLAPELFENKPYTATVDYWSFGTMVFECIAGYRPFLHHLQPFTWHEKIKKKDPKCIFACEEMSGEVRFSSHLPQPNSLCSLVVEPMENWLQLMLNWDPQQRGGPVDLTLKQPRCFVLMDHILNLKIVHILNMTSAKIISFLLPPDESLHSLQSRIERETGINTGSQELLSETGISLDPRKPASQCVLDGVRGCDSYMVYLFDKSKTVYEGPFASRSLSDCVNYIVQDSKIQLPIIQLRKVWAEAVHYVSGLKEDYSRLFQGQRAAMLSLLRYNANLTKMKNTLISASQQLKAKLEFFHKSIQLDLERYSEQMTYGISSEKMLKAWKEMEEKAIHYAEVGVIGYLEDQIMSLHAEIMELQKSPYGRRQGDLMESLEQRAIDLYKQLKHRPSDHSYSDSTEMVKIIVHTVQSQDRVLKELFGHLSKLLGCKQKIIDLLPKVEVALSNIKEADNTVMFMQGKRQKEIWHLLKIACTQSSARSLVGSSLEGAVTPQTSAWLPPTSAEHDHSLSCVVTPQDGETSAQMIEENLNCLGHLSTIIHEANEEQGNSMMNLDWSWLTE
The following applies: at 0.1 µM.

For assay [7], the target named is T2, Inhibitor of nuclear factor kappa-B kinase subunit alpha (Homo sapiens). The following applies: at 1 µM.
Assay [8] addresses T3, Inhibitor of nuclear factor kappa-B kinase subunit beta (Homo sapiens) (UniProt O14920).
T3 sequence (whole entry): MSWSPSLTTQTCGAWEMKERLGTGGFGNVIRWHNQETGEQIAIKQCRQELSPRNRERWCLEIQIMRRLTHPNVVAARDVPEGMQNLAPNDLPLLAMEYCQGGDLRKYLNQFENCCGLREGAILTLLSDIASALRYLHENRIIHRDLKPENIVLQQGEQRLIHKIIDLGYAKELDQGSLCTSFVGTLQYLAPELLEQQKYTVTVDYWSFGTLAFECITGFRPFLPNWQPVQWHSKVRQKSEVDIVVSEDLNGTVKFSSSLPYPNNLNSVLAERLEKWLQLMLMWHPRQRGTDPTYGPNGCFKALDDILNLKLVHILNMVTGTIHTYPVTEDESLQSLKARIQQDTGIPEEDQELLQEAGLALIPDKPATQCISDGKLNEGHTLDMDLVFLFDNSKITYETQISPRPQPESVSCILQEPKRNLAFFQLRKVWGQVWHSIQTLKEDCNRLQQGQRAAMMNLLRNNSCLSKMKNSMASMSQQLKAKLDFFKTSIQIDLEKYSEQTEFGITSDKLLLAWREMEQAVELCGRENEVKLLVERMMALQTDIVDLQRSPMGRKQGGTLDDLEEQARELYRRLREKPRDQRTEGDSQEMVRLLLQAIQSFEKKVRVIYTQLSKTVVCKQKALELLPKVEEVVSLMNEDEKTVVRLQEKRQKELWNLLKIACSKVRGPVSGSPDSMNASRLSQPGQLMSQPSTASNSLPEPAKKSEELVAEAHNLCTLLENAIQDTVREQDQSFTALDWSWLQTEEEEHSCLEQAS
The conditions noted are these: at 0.1 µM.

Assay [9] has as its target T3, Inhibitor of nuclear factor kappa-B kinase subunit beta (Homo sapiens). The following applies: at 1 µM.
The target in assay [10] is T4, Inhibitor of nuclear factor kappa-B kinase subunit epsilon (Homo sapiens) (UniProt Q14164).
T4 sequence (whole entry): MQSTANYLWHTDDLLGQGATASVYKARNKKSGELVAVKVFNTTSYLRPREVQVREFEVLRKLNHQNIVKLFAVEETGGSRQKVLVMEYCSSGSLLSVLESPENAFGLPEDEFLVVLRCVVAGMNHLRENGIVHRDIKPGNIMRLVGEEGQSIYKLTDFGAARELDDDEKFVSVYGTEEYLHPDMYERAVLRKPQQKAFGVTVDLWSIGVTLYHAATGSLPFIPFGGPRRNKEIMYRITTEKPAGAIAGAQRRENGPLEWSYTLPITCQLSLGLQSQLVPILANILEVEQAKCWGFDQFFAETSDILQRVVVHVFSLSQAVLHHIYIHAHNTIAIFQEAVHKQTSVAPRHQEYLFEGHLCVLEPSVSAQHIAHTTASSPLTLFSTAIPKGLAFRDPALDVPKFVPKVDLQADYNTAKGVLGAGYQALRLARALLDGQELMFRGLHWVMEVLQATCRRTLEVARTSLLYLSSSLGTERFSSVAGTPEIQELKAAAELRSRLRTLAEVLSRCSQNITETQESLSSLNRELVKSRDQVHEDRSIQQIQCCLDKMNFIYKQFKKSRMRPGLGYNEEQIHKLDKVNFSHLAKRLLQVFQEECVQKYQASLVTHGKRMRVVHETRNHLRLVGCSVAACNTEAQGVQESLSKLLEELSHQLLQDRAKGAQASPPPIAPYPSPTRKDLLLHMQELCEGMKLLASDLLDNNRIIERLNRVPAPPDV
The following applies: at 0.1 µM.

In assay [11] the target is T4, Inhibitor of nuclear factor kappa-B kinase subunit epsilon (Homo sapiens). The following applies: at 1 µM.
Assay [12] addresses T5, Serine/threonine-protein kinase Nek1 (Homo sapiens) (UniProt Q96PY6).
T5 sequence (whole entry): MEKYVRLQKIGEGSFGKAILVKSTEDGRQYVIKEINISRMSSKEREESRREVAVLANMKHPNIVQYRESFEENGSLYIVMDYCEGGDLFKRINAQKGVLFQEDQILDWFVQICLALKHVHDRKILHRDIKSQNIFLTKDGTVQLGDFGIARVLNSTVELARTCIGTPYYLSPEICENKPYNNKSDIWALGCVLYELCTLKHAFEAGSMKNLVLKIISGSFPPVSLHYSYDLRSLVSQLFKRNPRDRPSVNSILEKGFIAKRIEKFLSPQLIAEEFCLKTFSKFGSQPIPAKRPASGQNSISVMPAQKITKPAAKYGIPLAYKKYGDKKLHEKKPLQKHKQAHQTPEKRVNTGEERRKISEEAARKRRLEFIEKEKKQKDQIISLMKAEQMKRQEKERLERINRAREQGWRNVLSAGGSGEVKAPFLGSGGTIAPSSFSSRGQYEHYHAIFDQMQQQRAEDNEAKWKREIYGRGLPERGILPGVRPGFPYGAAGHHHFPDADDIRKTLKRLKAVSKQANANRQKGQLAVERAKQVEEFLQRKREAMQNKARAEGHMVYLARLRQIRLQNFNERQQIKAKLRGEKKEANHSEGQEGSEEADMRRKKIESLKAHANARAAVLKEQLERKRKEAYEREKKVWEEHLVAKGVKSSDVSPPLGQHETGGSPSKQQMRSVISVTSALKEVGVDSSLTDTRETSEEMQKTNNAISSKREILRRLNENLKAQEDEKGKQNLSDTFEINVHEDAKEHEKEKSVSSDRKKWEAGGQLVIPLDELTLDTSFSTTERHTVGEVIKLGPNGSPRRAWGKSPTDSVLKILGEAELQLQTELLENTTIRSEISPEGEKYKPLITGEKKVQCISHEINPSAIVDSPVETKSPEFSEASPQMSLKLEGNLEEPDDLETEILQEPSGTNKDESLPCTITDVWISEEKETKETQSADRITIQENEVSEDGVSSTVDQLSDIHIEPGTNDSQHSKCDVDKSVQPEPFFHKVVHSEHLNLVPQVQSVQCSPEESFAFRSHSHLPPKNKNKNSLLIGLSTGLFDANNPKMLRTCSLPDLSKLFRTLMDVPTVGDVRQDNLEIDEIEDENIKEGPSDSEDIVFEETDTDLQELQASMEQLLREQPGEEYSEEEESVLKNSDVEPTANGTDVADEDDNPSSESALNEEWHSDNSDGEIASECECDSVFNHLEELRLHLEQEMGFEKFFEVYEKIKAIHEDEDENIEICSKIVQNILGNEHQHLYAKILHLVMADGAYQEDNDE
The conditions noted are these: at 0.1 µM.

Assay [13] addresses T5, Serine/threonine-protein kinase Nek1 (Homo sapiens). The following applies: at 1 µM.
Assay [14] addresses T6, Serine/threonine-protein kinase Nek2 (Homo sapiens) (UniProt P51955).
T6 sequence (whole entry): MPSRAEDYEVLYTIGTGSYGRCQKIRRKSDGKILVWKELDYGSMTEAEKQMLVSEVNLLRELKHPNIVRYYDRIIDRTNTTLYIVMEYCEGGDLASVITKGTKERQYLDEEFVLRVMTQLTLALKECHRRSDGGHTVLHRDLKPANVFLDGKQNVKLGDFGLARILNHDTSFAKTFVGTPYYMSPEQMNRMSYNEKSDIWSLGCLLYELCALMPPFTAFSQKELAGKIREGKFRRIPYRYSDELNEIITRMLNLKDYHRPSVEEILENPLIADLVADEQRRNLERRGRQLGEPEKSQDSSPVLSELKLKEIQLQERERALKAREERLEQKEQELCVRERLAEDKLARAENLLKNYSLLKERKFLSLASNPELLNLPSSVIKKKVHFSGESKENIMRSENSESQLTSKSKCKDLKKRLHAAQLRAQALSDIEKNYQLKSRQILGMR
The following applies: at 0.1 µM.

For assay [15], the target named is T6, Serine/threonine-protein kinase Nek2 (Homo sapiens). The conditions noted are these: at 1 µM.
Assay [16] concerns the target Serine/threonine-protein kinase Nek6 (Homo sapiens) (UniProt Q9HC98). The conditions noted are these: at 0.1 µM.
Assay [17] shares this target. The following applies: at 1 µM.
Assay [18] has as its target Serine/threonine-protein kinase Nek7 (Homo sapiens) (UniProt Q8TDX7). The following applies: at 0.1 µM.
For assay [19] the target is unchanged. The conditions noted are these: at 1 µM.
Assay [20] concerns the target T7, Serine/threonine-protein kinase Nek9 (Homo sapiens) (UniProt Q8TD19).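 Further: reported value is the mean percent inhibition of NEK9.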
T7 sequence (whole entry): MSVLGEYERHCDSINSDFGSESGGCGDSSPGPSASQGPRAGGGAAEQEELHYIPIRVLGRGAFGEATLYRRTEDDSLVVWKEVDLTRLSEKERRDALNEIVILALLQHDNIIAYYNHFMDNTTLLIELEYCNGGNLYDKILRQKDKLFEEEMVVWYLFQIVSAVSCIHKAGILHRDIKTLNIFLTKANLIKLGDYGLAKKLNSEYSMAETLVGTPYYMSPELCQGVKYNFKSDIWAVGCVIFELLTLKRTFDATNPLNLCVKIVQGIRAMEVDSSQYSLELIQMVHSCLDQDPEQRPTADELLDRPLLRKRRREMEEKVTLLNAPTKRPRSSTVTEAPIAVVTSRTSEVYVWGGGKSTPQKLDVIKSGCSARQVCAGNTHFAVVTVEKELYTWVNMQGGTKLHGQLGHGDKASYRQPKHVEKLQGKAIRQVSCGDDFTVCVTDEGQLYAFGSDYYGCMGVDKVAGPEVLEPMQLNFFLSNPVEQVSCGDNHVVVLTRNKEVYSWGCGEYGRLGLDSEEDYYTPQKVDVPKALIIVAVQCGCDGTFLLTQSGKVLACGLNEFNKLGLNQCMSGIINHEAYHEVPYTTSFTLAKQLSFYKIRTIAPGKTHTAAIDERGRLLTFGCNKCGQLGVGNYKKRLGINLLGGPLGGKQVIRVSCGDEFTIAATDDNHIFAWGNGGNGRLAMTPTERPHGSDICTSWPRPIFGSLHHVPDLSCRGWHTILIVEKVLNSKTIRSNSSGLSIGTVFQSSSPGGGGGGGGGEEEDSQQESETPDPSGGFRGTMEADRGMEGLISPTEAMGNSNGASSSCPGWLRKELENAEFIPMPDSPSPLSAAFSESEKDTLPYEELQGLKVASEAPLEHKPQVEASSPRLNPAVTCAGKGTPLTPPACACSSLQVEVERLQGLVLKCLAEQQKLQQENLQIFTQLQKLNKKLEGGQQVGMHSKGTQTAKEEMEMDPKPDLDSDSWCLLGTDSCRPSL
The following applies: at 0.1 µM.

Sequence of Serine/threonine-protein kinase Nek6 (Homo sapiens) (Q9HC98 whole entry): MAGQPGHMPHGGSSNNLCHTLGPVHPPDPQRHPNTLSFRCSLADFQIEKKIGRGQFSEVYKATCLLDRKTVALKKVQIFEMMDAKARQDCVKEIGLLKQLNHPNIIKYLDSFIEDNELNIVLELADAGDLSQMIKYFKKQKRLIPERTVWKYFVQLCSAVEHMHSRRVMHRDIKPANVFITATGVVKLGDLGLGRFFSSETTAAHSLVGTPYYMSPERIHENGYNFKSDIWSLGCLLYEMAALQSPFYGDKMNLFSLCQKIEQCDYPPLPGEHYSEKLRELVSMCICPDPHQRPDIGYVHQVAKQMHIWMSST
Sequence of Casein kinase II subunit alpha (Homo sapiens) (P68400 whole entry, looked up): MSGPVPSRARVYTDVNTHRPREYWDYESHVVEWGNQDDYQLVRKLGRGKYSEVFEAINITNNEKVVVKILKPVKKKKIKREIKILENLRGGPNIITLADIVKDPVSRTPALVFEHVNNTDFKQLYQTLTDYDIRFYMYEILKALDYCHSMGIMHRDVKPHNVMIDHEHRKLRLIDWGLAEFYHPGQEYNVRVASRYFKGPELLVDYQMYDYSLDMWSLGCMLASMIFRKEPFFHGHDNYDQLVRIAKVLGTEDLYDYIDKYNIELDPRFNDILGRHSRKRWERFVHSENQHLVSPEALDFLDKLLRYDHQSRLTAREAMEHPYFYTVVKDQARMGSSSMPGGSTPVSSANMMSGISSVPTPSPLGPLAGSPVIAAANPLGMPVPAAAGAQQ
Sequence of Serine/threonine-protein kinase Nek7 (Homo sapiens) (Q8TDX7 whole entry, looked up): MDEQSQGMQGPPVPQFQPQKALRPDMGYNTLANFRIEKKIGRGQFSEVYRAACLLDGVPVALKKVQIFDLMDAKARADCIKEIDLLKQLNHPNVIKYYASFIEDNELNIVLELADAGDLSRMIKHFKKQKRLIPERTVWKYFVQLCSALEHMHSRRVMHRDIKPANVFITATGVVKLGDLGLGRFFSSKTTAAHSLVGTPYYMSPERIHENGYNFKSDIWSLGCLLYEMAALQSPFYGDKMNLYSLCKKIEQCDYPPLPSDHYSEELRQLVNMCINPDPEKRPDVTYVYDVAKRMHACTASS
Sequence of Sphingosine kinase 1 (Homo sapiens) (Q9NYA1 whole entry): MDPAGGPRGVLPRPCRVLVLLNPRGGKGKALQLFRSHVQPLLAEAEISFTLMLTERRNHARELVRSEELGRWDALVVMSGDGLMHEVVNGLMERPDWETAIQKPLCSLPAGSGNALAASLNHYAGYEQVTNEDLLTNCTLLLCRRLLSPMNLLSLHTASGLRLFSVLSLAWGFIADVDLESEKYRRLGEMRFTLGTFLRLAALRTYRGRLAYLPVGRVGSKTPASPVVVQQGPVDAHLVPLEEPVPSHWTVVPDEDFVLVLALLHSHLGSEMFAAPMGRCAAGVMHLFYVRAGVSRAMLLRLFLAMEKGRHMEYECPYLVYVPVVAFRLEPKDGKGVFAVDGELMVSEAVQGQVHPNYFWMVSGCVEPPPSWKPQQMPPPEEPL

Consider `CCN1CCC(CC(=O)Nc2n[nH]c3nnc(-c4cccc(F)c4F)cc23)CC1`, for which the inhibition in assay [1] is 1.84%; in assay [2], -1.05%; in assay [3], 0%; in assay [4], 5.23%; in [5], 2.82%; in assay [6] it was 4.71%. The inhibition in assay [7] was 0.12%; in [8] it was 5.28%; in [9], 3.6%; in assay [10], 4.71%; in [11], 4.56%; in assay [12] it was 1.55%. In addition, the inhibition in assay [13] is 1.21%; in assay [14], 2.78%; in [15], 1.49%; in assay [16] it was 2.04%; in assay [17], 2.93%; in assay [18], 2.55%. The inhibition in assay [19] amounted to 1.27%; in assay [20], 0.14%.

One may read the inhibition as the relative decrease from the control value, in per cent.

(Values after ChEMBL document CHEMBL1961873, “Compounds: GSK PKIS; Assays: Nanosyn kinase panel” (2012).)
